{"source": "PubChem BioAssay AID1159580", "about": "(chemical genetic matrix, 2015)", "assay": "chemical genetic growth profiling, strain panel (AID 1159580);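 note: tested at 20 µM; growth read once vehicle control cultures reached saturation at 30 °C; 1 = growth at the plate median or of vehicle wells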", "conditions": "S. cerevisiae deletion strains, growth OD", "note": "Values joined by “and” are separate entries in the source; they are usually repeats but may differ in a detail not shown here. Equal entries are not always repeated. The whole screen tested about 5,500 compounds, of which about 2,000 (36%) were called active. Not shown: some 18% with an inconclusive outcome. The list shows a part of the results. A number with no mark means an inactive call. Cut-off read from the data, not from the text of the source: active = normalized growth mostly below about 0.91 (no sharp cut-off); inconclusive = no clear call, values can overlap the other calls; inactive = mostly above about 0.92.", "data": [{"smiles": "OC(CCN1CCCCC1)(c1ccccc1)C1CCCCC1", "note": "(stereo unspecified)", "values": [{"measurement": "normalized growth", "setting": "locus YAL013W, strain DEP1, stronger effect = lower value", "result": 1.01}, {"measurement": "normalized growth", "setting": "locus YAL021C, strain ccr4, stronger effect = lower value", "result": 0.968}, {"measurement": "normalized growth", "setting": "locus YAL026C, strain drs2, stronger effect = lower value", "result": 0.994}, {"measurement": "normalized growth", "setting": "locus YAL030W, strain snc1, stronger effect = lower value", "result": 0.97}, {"measurement": "normalized growth", "setting": "locus YAL040C, strain CLN3, stronger effect = lower value", "result": 1.06}, {"measurement": "normalized growth", "setting": "locus YBL061C, strain skt5, stronger effect = lower value", "result": 0.979}, {"measurement": "normalized growth", "setting": "locus YBR009C, strain hhf1, stronger effect = lower value", "result": 0.993}, {"measurement": "normalized growth", "setting": "locus YBR021W, strain FUR4, stronger effect = lower value", "result": 0.998}, {"measurement": "normalized growth", "setting": "locus YBR023C, strain chs3, stronger effect = lower value", "result": 0.977}, {"measurement": "normalized growth", "setting": "locus YBR171W, strain sec66, stronger effect = lower value", "result": 0.974}, {"measurement": "normalized growth", "setting": "locus YBR229C, strain ROT2, stronger effect = lower value", "result": 1.01}, {"measurement": "normalized growth", "setting": "locus YBR231C, strain swc5, stronger effect = lower value", "result": 0.957}, {"measurement": "normalized growth", "setting": "locus YBR279W, strain paf1, stronger effect = lower value", "result": 0.984}, {"measurement": "normalized growth", "setting": "locus YCL011C, strain gbp2, stronger effect = lower value", "result": 0.978}, {"measurement": "normalized growth", "setting": "locus YCL016C, strain dcc1, stronger effect = lower value", "result": 0.993}, {"measurement": "normalized growth", "setting": "locus YCL029C, strain bik1, stronger effect = lower value", "result": 1}, {"measurement": "normalized growth", "setting": "locus YCL061C, strain MRC1 (second series), stronger effect = lower value", "result": 0.981}, {"measurement": "normalized growth", "setting": "locus YCL061C, strain MRC1, stronger effect = lower value", "result": 0.966}, {"measurement": "normalized growth", "setting": "locus YCL069W, strain vba3, stronger effect = lower value", "result": 0.974}, {"measurement": "normalized growth", "setting": "locus YCR088W, strain abp1, stronger effect = lower value", "result": 0.98}, {"measurement": "normalized growth", "setting": "locus YDL005C, strain med2, stronger effect = lower value", "result": 0.972}, {"measurement": "normalized growth", "setting": "locus YDL035C, strain GPR1, stronger effect = lower value", "result": 1.01}, {"measurement": "normalized growth", "setting": "locus YDL040C, strain nat1, stronger effect = lower value", "result": 0.98}, {"measurement": "normalized growth", "setting": "locus YDL074C, strain BRE1, stronger effect = lower value", "result": 0.999}, {"measurement": "normalized growth", "setting": "locus YDL101C, strain DUN1, stronger effect = lower value", "result": 1.01}, {"measurement": "normalized growth", "setting": "locus YDL134C, strain PPH21, stronger effect = lower value", "result": 1.01}, {"measurement": "normalized growth", "setting": "locus YDL185W, strain tfp1, stronger effect = lower value", "result": 1}, {"measurement": "normalized growth", "setting": "locus YDL192W, strain arf1, stronger effect = lower value", "result": 1.01}, {"measurement": "normalized growth", "setting": "locus YDR001C, strain nth1, stronger effect = lower value", "result": 0.969}, {"measurement": "normalized growth", "setting": "locus YDR069C, strain doa4, stronger effect = lower value", "result": 0.948}, {"measurement": "normalized growth", "setting": "locus YDR101C, strain arx1, stronger effect = lower value", "result": 0.995}, {"measurement": "normalized growth", "setting": "locus YDR137W, strain rgp1, stronger effect = lower value", "result": 1.02}, {"measurement": "normalized growth", "setting": "locus YDR150W, strain NUM1, stronger effect = lower value", "result": "1.02 and 0.996"}, {"measurement": "normalized growth", "setting": "locus YDR159W, strain sac3, stronger effect = lower value", "result": 0.998}, {"measurement": "normalized growth", "setting": "locus YDR162C, strain NBP2, stronger effect = lower value", "result": 1.01}, {"measurement": "normalized growth", "setting": "locus YDR195W, strain ref2", "result": 0.927}, {"measurement": "normalized growth", "setting": "locus YDR297W, strain sur2, stronger effect = lower value", "result": 0.965}, {"measurement": "normalized growth", "setting": "locus YDR318W, strain mcm21, stronger effect = lower value", "result": 0.991}, {"measurement": "normalized growth", "setting": "locus YDR334W, strain swr1, stronger effect = lower value", "result": 0.975}, {"measurement": "normalized growth", "setting": "locus YDR335W, strain msn5, stronger effect = lower value", "result": 0.975}, {"measurement": "normalized growth", "setting": "locus YDR363W, strain ESC2, stronger effect = lower value", "result": 0.954}, {"measurement": "normalized growth", "setting": "locus YDR388W, stronger effect = lower value", "result": 0.996}, {"measurement": "normalized growth", "setting": "locus YDR392W, strain spt3, stronger effect = lower value", "result": 1.01}, {"measurement": "normalized growth", "setting": "locus YDR502C, strain sam2, stronger effect = lower value", "result": 0.998}, {"measurement": "normalized growth", "setting": "locus YEL003W, strain gim4, stronger effect = lower value", "result": 0.975}, {"measurement": "normalized growth", "setting": "locus YEL037C, strain rad23, stronger effect = lower value", "result": 0.969}, {"measurement": "normalized growth", "setting": "locus YEL061C, strain CIN8 (second series), stronger effect = lower value", "result": 0.974}, {"measurement": "normalized growth", "setting": "locus YEL061C, strain CIN8, stronger effect = lower value", "result": 1.01}, {"measurement": "normalized growth", "setting": "locus YER002W, strain NOP16, stronger effect = lower value", "result": 1.03}, {"measurement": "normalized growth", "setting": "locus YER015W, strain faa2, stronger effect = lower value", "result": 0.976}, {"measurement": "normalized growth", "setting": "locus YER016W, strain bim1, stronger effect = lower value", "result": 1}, {"measurement": "normalized growth", "setting": "locus YER110C, stronger effect = lower value", "result": 1}, {"measurement": "normalized growth", "setting": "locus YER111C, strain swi4, stronger effect = lower value", "result": 0.961}, {"measurement": "normalized growth", "setting": "locus YER155C, strain BEM2 (second series), stronger effect = lower value", "result": 0.929}, {"measurement": "normalized growth", "setting": "locus YER155C, strain BEM2, stronger effect = lower value", "result": "0.791 (active)"}, {"measurement": "normalized growth", "setting": "locus YER167W, strain BCK2, stronger effect = lower value", "result": 1.01}, {"measurement": "normalized growth", "setting": "locus YFR010W, strain ubp6, stronger effect = lower value", "result": 0.975}, {"measurement": "normalized growth", "setting": "locus YGL078C, strain dbp3, stronger effect = lower value", "result": 0.991}, {"measurement": "normalized growth", "setting": "locus YGL086W, strain mad1, stronger effect = lower value", "result": 0.993}, {"measurement": "normalized growth", "setting": "locus YGL167C, strain pmr1, stronger effect = lower value", "result": 0.961}, {"measurement": "normalized growth", "setting": "locus YGL173C, strain kem1, stronger effect = lower value", "result": 0.934}, {"measurement": "normalized growth", "setting": "locus YGL227W, strain vid30, stronger effect = lower value", "result": 0.982}, {"measurement": "normalized growth", "setting": "locus YGL240W, strain doc1, stronger effect = lower value", "result": 0.961}, {"measurement": "normalized growth", "setting": "locus YGL248W, strain PDE1, stronger effect = lower value", "result": 1.01}, {"measurement": "normalized growth", "setting": "locus YGL253W, strain hxk2, stronger effect = lower value", "result": 0.97}, {"measurement": "normalized growth", "setting": "locus YGR078C, strain PAC10, stronger effect = lower value", "result": 0.996}, {"measurement": "normalized growth", "setting": "locus YGR135W, strain pre9, stronger effect = lower value", "result": 0.985}, {"measurement": "normalized growth", "setting": "locus YGR229C, strain SMI1, stronger effect = lower value", "result": "1 and 0.945"}, {"measurement": "normalized growth", "setting": "locus YGR252W, strain gcn5, stronger effect = lower value", "result": 0.975}, {"measurement": "normalized growth", "setting": "locus YHR013C, strain ard1, stronger effect = lower value", "result": 0.971}, {"measurement": "normalized growth", "setting": "locus YHR027C, strain rpn1, stronger effect = lower value", "result": 0.988}, {"measurement": "normalized growth", "setting": "locus YHR030C, strain SLT2, stronger effect = lower value", "result": "1.02 and 0.961"}, {"measurement": "normalized growth", "setting": "locus YHR079C, strain IRE1 (second series), stronger effect = lower value", "result": 0.992}, {"measurement": "normalized growth", "setting": "locus YHR079C, strain IRE1, stronger effect = lower value", "result": 0.99}, {"measurement": "normalized growth", "setting": "locus YHR094C, strain hxt1, stronger effect = lower value", "result": 1}, {"measurement": "normalized growth", "setting": "locus YHR129C, strain ARP1, stronger effect = lower value", "result": 1.01}, {"measurement": "normalized growth", "setting": "locus YHR142W, strain chs7, stronger effect = lower value", "result": 0.978}, {"measurement": "normalized growth", "setting": "locus YHR200W, strain rpn10, stronger effect = lower value", "result": 1}, {"measurement": "normalized growth", "setting": "locus YIL066C, strain RNR3, stronger effect = lower value", "result": 1.01}, {"measurement": "normalized growth", "setting": "locus YIL073C, strain SPO22, stronger effect = lower value", "result": 1.05}, {"measurement": "normalized growth", "setting": "locus YIL125W, strain kgd1, stronger effect = lower value", "result": 1}, {"measurement": "normalized growth", "setting": "locus YIR030C, strain dcg1, stronger effect = lower value", "result": 0.999}, {"measurement": "normalized growth", "setting": "locus YJL092W, strain hpr5, stronger effect = lower value", "result": 0.954}, {"measurement": "normalized growth", "setting": "locus YJL095W, strain BCK1 (second series), stronger effect = lower value", "result": 0.971}, {"measurement": "normalized growth", "setting": "locus YJL095W, strain BCK1, stronger effect = lower value", "result": "0.984 and 0.98"}, {"measurement": "normalized growth", "setting": "locus YJL115W, strain asf1, stronger effect = lower value", "result": 0.961}, {"measurement": "normalized growth", "setting": "locus YJL129C, strain trk1, stronger effect = lower value", "result": 0.953}, {"measurement": "normalized growth", "setting": "locus YJL134W, strain LCB3, stronger effect = lower value", "result": 1.01}, {"measurement": "normalized growth", "setting": "locus YJL154C, strain vps35, stronger effect = lower value", "result": 0.971}, {"measurement": "normalized growth", "setting": "locus YJL164C, strain tpk1, stronger effect = lower value", "result": 1.01}, {"measurement": "normalized growth", "setting": "locus YJL166W, strain qcr8, stronger effect = lower value", "result": 0.925}, {"measurement": "normalized growth", "setting": "locus YJL168C, strain set2, stronger effect = lower value", "result": 0.991}, {"measurement": "normalized growth", "setting": "locus YJL187C, strain SWE1 (second series), stronger effect = lower value", "result": 1.01}, {"measurement": "normalized growth", "setting": "locus YJL187C, strain SWE1, stronger effect = lower value", "result": 0.975}, {"measurement": "normalized growth", "setting": "locus YJR043C, strain POL32, stronger effect = lower value", "result": 1.01}, {"measurement": "normalized growth", "setting": "locus YJR066W, strain TOR1, stronger effect = lower value", "result": 0.93}]}]}
